KinaseGlo FLuc: Kinase-Glo luciferase inhibition (counter-screen). Q27757. Kinase-Glo luciferase, ATP luminescence, 8 min. 0.28% of 200,000 active. Potency, µM (titrated, usually from 38.3 µM), hits mostly inhibitors; further: nearly all actives have a fitted effect of over 60% in size
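Substrate mix (final 50 mM imidazole pH 7.2, 50 mM KCl, 7 mM MgCl2, 10 uM ATP, 0.01% Tween 20, 0.05% BSA) plus pin-tool compound, then Kinase-Glo detection mix; 8 min ambient, luminescence read.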
ELG1 genotox: inducers of genotoxicity in HEK293T ELG1-luciferase cells; HEK293T ELG1-luciferase reporter, luminescence, 16 h; Potency, µM (doses to about 46 µM), hits mostly activators; 1.3% of 330,000 active; AID 504466; further: nearly all actives have a fitted effect of over 60% in size
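Genotoxicity was scored as increased ELG1-luciferase reporter signal, measured by ONE-Glo luminescence (30 min, room temperature). Compound or vehicle exposure of the HEK293T reporter cells lasted 16 hr at 37°C.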
NPC1 prom act: NPC1 promoter activation; Huh7 NPC1 promoter luciferase reporter, 24 h; Potency, µM (titrated, usually from 9.22 µM), hits mostly activators; 2.4% of 320,000 active; further: nearly all actives have a fitted effect of over 60% in size
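Luminescence from an NPC1 promoter-driven luciferase reporter in stably transfected Huh7 cells was measured after 24 h compound treatment at 37 °C, followed by 10 min ambient incubation with luciferase detection reagent.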
FLuc counter: counter-screen for miR-21 project: firefly luciferase inhibitors or activators. 6.9% of 360,000 active. Potency, µM (highest dose often 57.5 µM), usual class: inhibitors. P08659. AID 588342. purified FLuc, Km substrates, luminescence inhibition; further: nearly all actives have a fitted effect of over 55% in size
Target sequence (P08659 whole entry, looked up): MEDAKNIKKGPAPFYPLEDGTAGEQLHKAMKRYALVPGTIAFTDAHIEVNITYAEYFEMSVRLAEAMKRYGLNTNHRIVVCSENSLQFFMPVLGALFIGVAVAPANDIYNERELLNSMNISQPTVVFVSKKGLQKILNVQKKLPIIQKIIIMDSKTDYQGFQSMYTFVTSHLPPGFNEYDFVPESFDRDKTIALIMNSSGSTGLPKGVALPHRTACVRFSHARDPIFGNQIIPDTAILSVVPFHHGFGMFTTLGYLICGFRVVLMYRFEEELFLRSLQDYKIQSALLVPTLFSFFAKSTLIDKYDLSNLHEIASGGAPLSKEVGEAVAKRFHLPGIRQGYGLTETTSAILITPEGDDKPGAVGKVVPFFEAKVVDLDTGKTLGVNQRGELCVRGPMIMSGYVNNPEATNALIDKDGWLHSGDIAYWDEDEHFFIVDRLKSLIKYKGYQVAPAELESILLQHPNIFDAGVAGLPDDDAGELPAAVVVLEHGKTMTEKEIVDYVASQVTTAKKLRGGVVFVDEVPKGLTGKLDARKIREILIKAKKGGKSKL
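Biochemical qHTS of compounds, final roughly 60 µM downward over six points, against 10 nM purified firefly luciferase using Km concentrations of substrates (10 uM D-luciferin, 10 uM ATP) in Tris acetate pH 7.5 buffer; luminescence output.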
Rab9 prom act: Rab9 promoter activation; Huh7 Rab9 promoter-luciferase reporter, luminescence, 24 h; Potency, µM (top dose mostly 9.22 µM), actives largely listed as activators; 2.8% of 320,000 active; AID 485297; further: nearly all actives have a fitted effect of over 60% in size
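Promoter activation is measured as luciferase luminescence in Huh7 cells stably transfected with a Rab9 promoter–luciferase construct, following 24 h compound exposure at 37 °C and 10 min reagent incubation at ambient temperature.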
SMN2 splice enh: increases expression of the SMN2 splice variant. HEK293 SMN2-luciferase splicing reporter, luminescence, 30-36 h. Potency, µM (doses to about 46.1 µM), usual class: activators. 2.8% of 210,000 active; further: nearly all actives have a fitted effect of over 55% in size
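HEK293 cells carry an SMN2 minigene-luciferase reporter in which exon 7 inclusion puts luciferase in frame. Cells were seeded at 2000 cells/well, attached for 10-12 hours, then exposed to compounds for 30-36 hours at 37C before ONE-Glo luminescence.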
Numbers stand for hits; - = inactive; ? = inconclusive; . = not tested or not shown; [ ] = remark or other dose. The list is not random: actives were taken first. Their share in the collection is about 7.3%. The call rests on the fitted dose curve; in most records, active means well fitted curve in the direction sought with a large enough effect; inconclusive means small, poorly fitted or top-dose-only effect, or another doubt; inactive means no such curve, though single readings can be large; an effect the other way counts as inactive or inconclusive.

SMILES	KinaseGlo FLuc	ELG1 genotox	NPC1 prom act	FLuc counter	Rab9 prom act	SMN2 splice enh
O=C(NC12CC3CC(CC(C3)C1)C2)c1ccco1	.	-	-	-	-	.
CCCC[C@@H]1C[C@H]1C(NS(=O)(=O)c1cccc2cccnc12)c1ccc(-c2ccccc2)cc1 (stereo partly drawn)	-	.	.	.	.	-
CC(C)c1nnc(NC(=O)c2cc3ccccc3o2)s1	.	?	?	6.75µM	2µM	.
O=[N+]([O-])c1cccc(-c2ccc(SCc3cccnc3)nn2)c1	-	-	-	?	?	-
CCOC(=O)c1ccc(Nc2nnc(C)c3ccccc23)cc1	.	-	-	17µM	-	.
Cc1ccc(S(=O)(=O)c2cn(CC(=O)Nc3cccc(C)c3)c3cc4c(cc3c2=O)OCO4)cc1	.	.	.	-	.	-
Nc1nncn1C(=O)CCCOc1ccc(Cl)cc1Cl	-	-	-	9.5µM	-	-
COc1cc(/C=N/N=C(/N)c2nonc2N)cc(Br)c1OCc1ccccc1C	-	-	-	-	-	-
Cc1sc(NC(=O)C2CCCCC2)c(C#N)c1-c1ccccc1	-	?	?	6.7µM	4µM	?
Cc1cc2nc(N)sc2cc1C	-	.	.	9.5µM	.	?
O=C(Cn1c(=O)n(Cc2ccccc2)c(=O)c2oc3ccccc3c21)Nc1ccc(Cl)cc1	.	.	.	-	.	.
CC(C)Oc1ccc(CNC(=O)c2ccc(NC(=O)c3nsc4ccccc34)cc2)cc1	.	.	.	7.6µM	.	.
COc1cc(/C=N/NC(=O)c2ccc(N)cc2)ccc1OC(=O)c1cccc(C)c1	.	-	-	-	-	.
CCCCc1nc2cc(C(=O)N3CCCC3)ccc2o1	.	?	?	?	2.82µM	.
CCn1cc(S(=O)(=O)c2ccc(C)cc2C)c(=O)c2cc(F)c(N3CCCC3)cc21	.	.	.	-	.	.
CCOc1ccc(-n2c(SCC(=O)Nc3cccc(Cl)c3)nc3c(oc4ccccc43)c2=O)cc1	.	.	.	-	.	-
COc1ccc(-c2csc(Nc3ncccn3)n2)cc1C	.	?	0.708µM	-	0.178µM	.
CCOC(=O)c1c(C)[nH]c(C(=O)Nc2ccc(NC(C)=O)cc2)c1C	-	-	-	-	-	-
COc1cc(/C=N/N2C(=O)CSC2=S)cc(Br)c1O	-	-	-	?	-	-
CC(C)CCNC(=O)c1ccc(Cn2c(SCC(N)=O)nc3ccccc3c2=O)cc1	.	.	.	-	.	.
COc1ccc(C(=O)Nc2ccc3ccccc3c2)c(OC)c1	.	2.06µM	3.55µM	0.849µM	?	.
COc1ccc(S(=O)(=O)N(CC(=O)NC(C)c2ccccc2)c2ccc(C)cc2)cc1OC (stereo not drawn)	.	.	.	-	.	-
Cc1ccc(C(=O)N2c3ccccc3CC2C)o1 (stereo not drawn)	11.2µM	?	2µM	7.57µM	1µM	15.8µM
O=c1cc(-c2ccncc2)oc2ccccc12	-	-	-	-	-	-
COC(=O)c1ccc(-n2c(C)cc(C(=O)CSc3cccc[n+]3[O-])c2C)cc1	-	-	-	?	-	-
SMILES	KinaseGlo FLuc	ELG1 genotox	NPC1 prom act	FLuc counter	Rab9 prom act	SMN2 splice enh
Cc1ccccc1Nc1c(-c2c[nH]c3ccccc23)nc2ccc(Cl)cn12	.	.	.	-	.	-
c1ccc(-c2csc(NC3CCCCC3)n2)cc1	.	5.17µM	0.794µM	1.69µM	1µM	.
O=C(COc1ccccc1O)Nc1ccccc1Cl	-	?	4µM	21µM	?	-
CCn1c(=O)n(CC)c2cc(S(=O)(=O)Nc3ccccc3C)c(C)cc21	-	?	-	-	-	7.9µM
CCC(=O)N1CCc2cc(S(=O)(=O)NC(C(=O)NCCc3ccccc3)C(C)C)ccc21 (stereo not drawn)	.	.	.	-	.	-
Cc1cc2nn(-c3ccccc3)nc2cc1NC(=O)Cc1ccc(Cl)cc1	.	.	.	-	.	?
